Experimental findings from PubChem BioAssay AID588511 (Johns Hopkins Ion Channel Center, 2011) are described below.

The whole screen tested about 310,000 compounds, of which about 3,600 (1.2%) were called active.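 The calls were made as follows: active = ratio plate-corrected score three or more library SD toward inhibition, starting fluorescence score within five deviations; inactive = the rest.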 The full list was thinned out, with actives kept by preference.

Sequence of Anoctamin-1 (Mus musculus) (Q8BHY3 whole entry, looked up): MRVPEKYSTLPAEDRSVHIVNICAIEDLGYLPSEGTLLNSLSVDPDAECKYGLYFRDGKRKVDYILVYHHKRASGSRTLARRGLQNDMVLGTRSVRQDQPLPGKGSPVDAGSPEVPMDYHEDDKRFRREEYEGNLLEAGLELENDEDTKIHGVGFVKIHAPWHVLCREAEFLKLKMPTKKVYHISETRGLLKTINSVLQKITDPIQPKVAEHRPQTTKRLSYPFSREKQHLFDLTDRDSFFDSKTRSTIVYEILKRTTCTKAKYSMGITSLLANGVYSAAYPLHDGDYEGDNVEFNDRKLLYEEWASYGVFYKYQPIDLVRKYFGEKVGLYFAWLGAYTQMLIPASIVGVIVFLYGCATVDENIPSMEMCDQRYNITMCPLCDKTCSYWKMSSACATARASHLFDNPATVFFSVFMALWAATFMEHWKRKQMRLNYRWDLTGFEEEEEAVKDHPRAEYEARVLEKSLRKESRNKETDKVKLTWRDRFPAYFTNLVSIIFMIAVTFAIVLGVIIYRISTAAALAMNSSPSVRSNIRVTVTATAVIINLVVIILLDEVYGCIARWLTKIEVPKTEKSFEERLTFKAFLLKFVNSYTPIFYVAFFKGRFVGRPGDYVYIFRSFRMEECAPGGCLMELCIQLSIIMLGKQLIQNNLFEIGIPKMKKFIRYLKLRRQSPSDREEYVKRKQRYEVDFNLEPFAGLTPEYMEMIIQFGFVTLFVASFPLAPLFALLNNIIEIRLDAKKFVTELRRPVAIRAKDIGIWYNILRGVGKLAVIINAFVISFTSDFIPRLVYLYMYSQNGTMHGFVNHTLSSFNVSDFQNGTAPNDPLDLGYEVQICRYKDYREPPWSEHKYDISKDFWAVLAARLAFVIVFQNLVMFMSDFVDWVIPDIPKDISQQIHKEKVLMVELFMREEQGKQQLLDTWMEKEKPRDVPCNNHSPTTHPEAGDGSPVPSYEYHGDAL

The assay has as its target Anoctamin-1 (Mus musculus) (UniProt Q8BHY3). The assay is described as follows: blockers of mouse ANO1 Ca-activated Cl channel – cell-based, HTS, primary screen (AID 588511).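 As to normalized B-score (activity score, 25-100; higher = stronger inhibition): score derived from kinetic fluorescence span divided by baseline fluorescence per well.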 As to conditions: HEK293 TMEM16A/YFP iodide influx fluorescence, ionomycin; at 10 µM.
With `COC(C[C@@H](O)C[C@@H](O)[C@H](C)OCc1ccccc1)OC`, the normalized B-score (activity score, 25-100; higher = stronger inhibition) entry was “inactive”.
The same measure for `CCOC(=O)N1CC=C2C(C#N)=C(N)C(C#N)(C#N)[C@H](c3cccs3)[C@H]2C1`: 25 (active); for `CCCOn1c(-n2nc(C)cc2C)nc2ccccc2c1=O`: “inactive”.
To `COc1ccc(OC)c(NC(=O)CN(C)CCOc2ccc(Br)cc2)c1` belongs “inactive”; to `CN1CCC(=O)N([C@H](CO)Cc2ccccc2)CC1`, “inactive”.
The same measure for `Cc1ccc(SCC(=O)c2cc(C)c(OC(=S)N(C)C)c(C)c2)cc1`: 100 (active).
As for `COC(=O)c1cc(OCC(=O)NC2CCCc3ccccc32)cc(C(=O)OC)c1` (centres undefined), the normalized B-score (activity score, 25-100; higher = stronger inhibition) result was “inactive”.
On to `CC(C)(C)C1CCC(C(=O)Nc2cccnc2)CC1` (centres undefined), for which the normalized B-score (activity score, 25-100; higher = stronger inhibition) result is “inactive”.
For `C[C@@H]1NC(=O)c2cc([N+](=O)[O-])cc(F)c2NCCC[C@@H](C(N)=O)NC(=O)[C@H](CC(N)=O)NC1=O`, the normalized B-score (activity score, 25-100; higher = stronger inhibition) entry was “inactive”.
To `CN(c1ccc(C(=O)N2CCc3ccccc3C2)cc1)S(C)(=O)=O` belongs “inactive”; to `O=C(Nc1ccc(S(=O)(=O)N2CCCCC2)cc1)C1CC(=O)N(c2ccc(F)cc2)C1` (centres undefined), “inactive”.
For the molecule `Cc1ccc(N)cc1-n1c(C)ccc1C`, the normalized B-score (activity score, 25-100; higher = stronger inhibition) was 100 (active).
To `COc1ccc(-c2nnc(SCC(=O)c3ccc4c(c3)OCCO4)o2)cc1` belongs “inactive”; to `CO[C@@H]1[C@@H](OC(N)=O)[C@@H](O)C(Oc2ccc3c(O)c(NC(=O)c4ccc(O)c(CC=C(C)C)c4)c(=O)oc3c2C)OC1(C)C` (some centres undefined), “inactive”; to `CC(C)NC(=O)NCCCCCCS(C)=O` (centres undefined), “inactive”.
The same measure for `COc1ccc(NCc2nnc(SCc3ccccc3)n2-c2ccc(OC)cc2)cc1`: “inactive”.
To `COC(=O)[C@@H]1CC(O)CN1C(=O)C12CC3CC(CC(C3)C1)C2` (some centres undefined) belongs “inactive”; to `COc1ccc(S(=O)(=O)N2CCCCC2)cc1NC(=O)C1CC(=O)N(c2ccc3c(c2)OCCO3)C1` (centres undefined), “inactive”.
Turning to `O=C(NC(=S)Nc1ncccn1)c1ccccc1Br`, the normalized B-score (activity score, 25-100; higher = stronger inhibition) entry was “inactive”.
The same measure for `CC1CCCCC1NC(=O)c1cc(=O)[nH]c2ccccc12` (centres undefined): “inactive”; for `CC(=O)c1c(C)[nH]c(C(=O)COC(=O)c2cccc(S(=O)(=O)N(C)c3ccccc3)c2)c1C`: 100 (active).
The same measure for `O=C(COc1cc(Cl)c(Cl)cc1Cl)NC(=O)NC1CCCC1`: “inactive”; for `COc1ccccc1C(=O)Nc1ccccc1C(=O)Nc1ccccc1`: “inactive”; for `CCNC(=O)CC1C(=O)N(c2ccc(F)cc2)C(=O)N1CCc1sccc1C` (centres undefined): “inactive”.
To `CCCCn1c(SCC(=O)N2CCC(C(=O)OCC)CC2)nc2cc(S(N)(=O)=O)ccc21` belongs “inactive”; to `CSc1nnc2c(n1)OC(c1ccsc1)N(C(C)=O)c1ccccc1-2` (centres undefined), 100 (active); to `COc1cccc(CNS(=O)(=O)c2ccc3c(c2)CC(C)N3C(C)=O)c1` (centres undefined), “inactive”.
With `CC(=O)Nc1ccc(Sc2ccccc2C(=O)N2CCCC2)cn1`, the normalized B-score (activity score, 25-100; higher = stronger inhibition) entry is “inactive”.
To `COc1ccc(NC(=O)C2=CC(c3ccc(OC)c(OC)c3)=NS(=O)(=O)N2C)cc1` belongs 25 (active); to `COC(=O)C1=C(C)NC(=O)CC1c1ccccc1OC` (centres undefined), “inactive”.
The same measure for `CN1C(CC(=O)Nc2ccc(Br)cc2)c2ccccc2CC1(C)C` (centres undefined): “inactive”; for `CCN(CC)S(=O)(=O)c1ccc(N(C)Cc2cccc(OC)c2OC)nc1`: 25 (active); for `CCC(CC)C(=O)Nc1c2c(nn1-c1ccc(C)cc1)CS(=O)(=O)C2`: “inactive”.
On to `COc1ccccc1Oc1ccc(S(=O)(=O)Nc2cccnc2)cc1`, for which the normalized B-score (activity score, 25-100; higher = stronger inhibition) entry is “inactive”.
The same measure for `COc1ccc(NC(=S)NCc2cccs2)c(OC)c1`: “inactive”; for `COC(=O)CSc1nc2c(c(C3CC=CCC3)c1C#N)CCC2` (centres undefined): “inactive”; for `CS(=O)(=O)N(CC(=O)N1CCOCC1)c1cccc(Cl)c1Cl`: “inactive”.
To `CC(C)C[C@H](NC(=O)C1CC(=O)N(c2ccc3c(c2)OCCO3)C1)C(=O)NC1CCCC1` (some centres undefined) belongs “inactive”; to `O=C(CN1C(=O)/C(=C/c2ccccc2F)Sc2ccccc21)NCc1cccnc1`, 100 (active).
For `CC1=C/C(=N\OS(=O)(=O)c2ccccc2)C=CC1=O`, the normalized B-score (activity score, 25-100; higher = stronger inhibition) was 25 (active).
In the case of `Cc1nn(C)c(Oc2ccccc2)c1CCNS(=O)(=O)c1ccc(F)cc1`, the normalized B-score (activity score, 25-100; higher = stronger inhibition) result was “inactive”.
Consider `Cc1cccc(-n2c(SCC(N)=O)nc3c(c2=O)C2(CCCCC2)Cc2ccccc2-3)c1`, for which the normalized B-score (activity score, 25-100; higher = stronger inhibition) is 100 (active).
To `CCCCCCOc1ccc(OC(=O)c2cccnc2)cc1` belongs “inactive”; to `CCCNC(=O)c1onc(CSc2ccc(F)cc2)c1C(=O)NC(C)C`, “inactive”; to `CCCCN1C(N)=NC[C@@H]1Cc1ccccc1`, “inactive”.
To `CCOC(=O)C1Nc2ccc(C(F)(F)F)cc2C2C=CCC12` (centres undefined) belongs “inactive”.
Regarding `CCc1ccc(NC(=O)C(=O)NNC(=O)c2cccs2)cc1`, the normalized B-score (activity score, 25-100; higher = stronger inhibition) entry was “inactive”.
On to `CCCn1c(C(C)Nc2nc(-c3ccc(C)cc3)cs2)nc2cc(Cl)c(N3CCCCC3)cc21` (centres undefined), for which the normalized B-score (activity score, 25-100; higher = stronger inhibition) result was “inactive”.
As for `COc1ccccc1CNC(=O)CSc1nc(=O)n(Cc2ccncc2)c2c1CCC2`, the normalized B-score (activity score, 25-100; higher = stronger inhibition) entry was “inactive”.
